Measured values from PubChem BioAssay (Tox21).
Inconclusive results are not listed. Active and inactive are the calls of the source. Unless noted, calls follow the shape of the dose curve; as a rule, active = well fitted curve in the direction sought with a large enough effect in the repeat runs; inconclusive = weak or mixed curves; inactive = flat fitted curve, though single readings scatter.

Columns and labels:
[1] = qHTS assay to test for compound auto fluorescence at 460 nm (blue) in HEK293 cell free culture (AID 720681)
Summary of the method: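 Test compounds were pinned into cell-free culture medium (DMEM with 10% FBS) and fluorescence was read directly at Ex/Em 405/460 nm. Signals were expressed as fluorescence equivalents of triamterene, with DMSO vehicle as control.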

[2] = qHTS assay to test for compound auto fluorescence at 535 nm (green) in HEK293 cell free culture (AID 720682)
Summary of the method: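 Steps: dispense DMEM/10% FBS into empty wells; pin in compound or DMSO; measure fluorescence at 485/535 nm. Values are fluorescein equivalents.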

[3] = qHTS assay to test for compound auto fluorescence at 590 nm (red) in HEK293 cell free culture (AID 720683)
Summary of the method: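 Tox21 10K library compounds were pinned into cell-free DMEM with 10% FBS and fluorescence was read at excitation 540 nm. Activity is expressed as Rose Bengal sodium equivalency.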

[4] = qHTS assay to test for compound auto fluorescence at 590 nm (red) in HepG2 cell free culture (AID 720684)
Summary of the method: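 Red fluorescence (540 nm excitation, 590 nm emission) was measured after compound transfer into cell-free MEM supplemented with 10% FBS. Values are equivalencies against Rose Bengal sodium.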

[5] = qHTS assay to test for compound auto fluorescence at 460 nm (blue) in HepG2 cell free culture (AID 720685)
Summary of the method: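 Compound (23 nL) or DMSO pinned into cell-free MEM with 10% FBS; blue fluorescence read at 405/460 nm excitation/emission, expressed as auto-fluorescence equivalency to triamterene.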

[6] = qHTS assay to test for compound auto fluorescence at 535 nm (green) in HepG2 cell free culture (AID 720686)
[7] = qHTS assay to test for compound auto fluorescence at 460 nm (blue) in HepG2 cells (AID 720687)
Summary of the method: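 Cells (2,000/well in MEM with 10% FBS) attached overnight at 37 C, then were exposed to compound or DMSO for 1 hr at 37 C, 5% CO2. Fluorescence read at Ex/Em 405/460 nm, expressed as triamterene-equivalent signal.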

[8] = target: Glucocorticoid receptor (Homo sapiens) (UniProt P04150); experiment: qHTS assay to identify small molecule agonists of the glucocorticoid receptor (GR) signaling pathway (AID 720691; active = well fitted activation curve with a large enough effect in the signal ratio in the repeat runs, not every such curve was filed as active; the % refers to the signal ratio)
Chain of Glucocorticoid receptor (Homo sapiens) (P04150 whole entry, looked up): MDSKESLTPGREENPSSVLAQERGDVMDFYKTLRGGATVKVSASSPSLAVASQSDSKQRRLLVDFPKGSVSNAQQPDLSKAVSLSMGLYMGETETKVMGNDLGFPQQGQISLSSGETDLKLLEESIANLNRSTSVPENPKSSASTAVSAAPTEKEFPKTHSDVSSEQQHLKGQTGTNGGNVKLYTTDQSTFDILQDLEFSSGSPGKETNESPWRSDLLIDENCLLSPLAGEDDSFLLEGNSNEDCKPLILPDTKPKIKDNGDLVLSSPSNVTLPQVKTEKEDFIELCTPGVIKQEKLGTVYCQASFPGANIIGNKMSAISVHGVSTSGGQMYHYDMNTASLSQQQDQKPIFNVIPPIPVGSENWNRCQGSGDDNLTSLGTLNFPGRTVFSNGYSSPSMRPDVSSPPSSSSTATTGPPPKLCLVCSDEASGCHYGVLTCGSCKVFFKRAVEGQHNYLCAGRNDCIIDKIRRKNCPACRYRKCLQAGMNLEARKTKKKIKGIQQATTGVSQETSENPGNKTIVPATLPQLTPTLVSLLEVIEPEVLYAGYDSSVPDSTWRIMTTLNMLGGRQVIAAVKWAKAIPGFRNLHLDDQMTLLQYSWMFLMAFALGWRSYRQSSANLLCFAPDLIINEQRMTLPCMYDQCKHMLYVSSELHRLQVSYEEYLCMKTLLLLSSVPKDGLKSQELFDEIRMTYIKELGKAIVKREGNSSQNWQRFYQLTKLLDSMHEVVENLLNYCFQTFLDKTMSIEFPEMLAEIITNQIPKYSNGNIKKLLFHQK
Summary of the method: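 qHTS in GR-bla HeLa cells: 4 h settling at 37 C/5% CO2, 18 h compound incubation at 37 C, 2 h LiveBLAzer B/G FRET substrate at room temperature, fluorescence intensity measured.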

[9] = target: Glucocorticoid receptor (Homo sapiens) (UniProt P04150); experiment: qHTS assay to identify small molecule antagonists of the glucocorticoid receptor (GR) signaling pathway (AID 720692; active = well fitted inhibition curve with a large enough effect in the signal ratio in the repeat runs, not every such curve was filed as active; the % refers to the signal ratio)
Summary of the method: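 Inhibition of glucocorticoid signalling is measured in HeLa cells with a GRE-controlled beta-lactamase reporter; cells are co-treated with compound and 5 nM dexamethasone (final) for 18 h before FRET substrate readout.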
% is scaled to controls: 0 for no effect and ±100 for the full control effect.

COC(=O)/C=C\C(=O)O
inactive: outcome [1] | outcome [2] | outcome [3] | outcome [4] | outcome [5] | outcome [6] | outcome [7] | Potency [8] | outcome [9]

COP(=O)(O)OP(=O)(O)OC
inactive: outcome [1] | outcome [2] | outcome [3] | outcome [4] | outcome [5] | outcome [6] | outcome [7] | Potency [8]

Cc1ccccc1C(N)=O
inactive: outcome [1] | outcome [2] | outcome [3] | outcome [4] | outcome [5] | outcome [6] | outcome [7] | Potency [8] | outcome [9]

CCCc1ccc(O)cc1
inactive: outcome [1] | outcome [2] | outcome [3] | outcome [4] | outcome [5] | outcome [6] | outcome [7] | Potency [8]

OC[C@H]1O[C@@H](O[C@@H]2[C@@H](CO)O[C@](O)(CO)[C@H]2O)[C@H](O)[C@@H](O)[C@H]1O
inactive: outcome [1] | outcome [2] | outcome [3] | outcome [4] | outcome [5] | outcome [6] | outcome [7] | Potency [8] | outcome [9]

COc1ccc(CCO)cc1
inactive: outcome [1] | outcome [2] | outcome [3] | outcome [4] | outcome [5] | outcome [6] | outcome [7] | Potency [8] | outcome [9]

CC(=O)OC(C)=O
inactive: outcome [1] | outcome [2] | outcome [3] | outcome [4] | outcome [5] | outcome [6] | outcome [7] | Potency [8]

CC1(C)Cc2cccc(N)c2O1
inactive: outcome [1] | outcome [2] | outcome [3] | outcome [4] | outcome [5] | outcome [6] | outcome [7] | Potency [8] | outcome [9]

CC(Oc1cc(Cl)ccc1Cl)C(=O)O (configuration not stated)
inactive: outcome [1] | outcome [2] | outcome [3] | outcome [4] | outcome [5] | outcome [6] | outcome [7] | Potency [8]

[O]=[Mo](=[O])=[O]
inactive: fluorescence, % of fluorescent control [1] 0.0055% [at 18.6 µM] | activity change [2] 0.118% [at 18.6 µM] | fluorescence, % of fluorescent control [3] 0.0845% [at 18.6 µM] | fluorescence, % of fluorescent control [5] 0.041% [at 18.6 µM] | fluorescence, % of fluorescein control [6] -0.0406% [at 18.6 µM] | fluorescence, % of fluorescent control [7] 0.0613% [at 18.6 µM] | Potency [8] | outcome [9]

OCC1CCC(CO)CC1 (configuration not stated)
inactive: outcome [1] | outcome [2] | outcome [3] | outcome [5] | outcome [6] | outcome [7] | Potency [8] | outcome [9]

COc1c2occc2c(OC)c2c(=O)cc(C)oc12
inactive: fluorescence, % of fluorescent control [1] -0.0224% [at 18.6 µM] | activity change [2] 0.0751% [at 18.6 µM] | fluorescence, % of fluorescent control [3] -0.33% [at 18.6 µM] | fluorescence, % of Rose Bengal [4] -0.125% [at 18.6 µM] | fluorescence, % of fluorescent control [5] -0.0661% [at 18.6 µM] | fluorescence, % of fluorescein control [6] 0.0616% [at 18.6 µM] | fluorescence, % of fluorescent control [7] 0.0073% [at 18.6 µM] | Potency [8] | outcome [9]

CCC(=O)c1c(O)cc(O)cc1O
inactive: outcome [1] | outcome [2] | outcome [3] | outcome [5] | outcome [6] | outcome [7] | Potency [8] | outcome [9]

C[Si]1(C)O[Si](C)(C)O[Si](C)(C)O[Si](C)(C)O[Si](C)(C)O1
inactive: outcome [1] | outcome [2] | outcome [3] | outcome [4] | outcome [5] | outcome [6] | outcome [7] | Potency [8] | outcome [9]

CC(N)CCCC(C)(C)O (configuration not stated)
inactive: outcome [1] | outcome [2] | outcome [3] | outcome [4] | outcome [5] | outcome [6] | outcome [7] | Potency [8] | outcome [9]

CC(C)(C)NC[C@H](O)COc1cccc2c1CCCC2=O
inactive: fluorescence, % of fluorescent control [1] 0.0024% [at 18.6 µM] | activity change [2] -0.0347% [at 18.6 µM] | fluorescence, % of fluorescent control [3] -0.286% [at 18.6 µM] | fluorescence, % of Rose Bengal [4] 0.355% [at 18.6 µM] | fluorescence, % of fluorescent control [5] -0.0088% [at 18.6 µM] | fluorescence, % of fluorescein control [6] -0.0049% [at 18.6 µM] | fluorescence, % of fluorescent control [7] 0.0464% [at 18.6 µM] | Potency [8] | outcome [9]
